About 8,600 (12%) of roughly 69,000 compounds showed an effect of 50% or more. What follows is part of a selection rich in strong results, with near analogues and random picks from the rest.

In ChEMBL document CHEMBL4513216, “Probing the Open Global Health Chemical Diversity Library for Multistage-Active Starting Points for Next-Generation Antimalarials” (ACS Infect Dis, 2020) one finds INHIBITION data, which are given here for 69 molecules.

The subject of this experiment is Plasmodium berghei. The experiment is described as follows: Screen against P. berghei liver stage (PbLuc), transformed with Luciferase, at 10uM. It counts as functional, HepG2. Particulars: tested at 10 uM.
As to `Nc1nnc(CCCNc2ncnc3c2CCN(C(=O)C2CC2)C3)s1`, the INHIBITION was determined as -45%.
For `CCN(CC)S(=O)(=O)c1ccc2c(c1)N(Cc1ccccn1)C(=O)CS2` the value was 13.1%.
For `Cc1occc1C(=O)NCC1OCCc2cn(C)nc21` (centres undefined) the value was -14.2%.
For `COCCNC(=O)c1nc(NS(=O)(=O)c2ccccc2)sc1C` the value was 17.7%.
Regarding `CCCc1n[nH]c(C2CN(C(=O)c3cc4c(s3)CCC4)CCO2)n1` (centres undefined), the INHIBITION stood at 33.8%.
Consider `COc1ccc(-c2cnc(N)nc2C2CCCNC2)cc1` (centres undefined), for which the INHIBITION is listed as 23.9%.
Next, `CCCc1cc(C(=O)N2CCCC(n3ccnc3C)C2)[nH]n1` (centres undefined): 10.8%; `Nc1cc(N2CCCC(COc3ccc(F)cc3)C2)ncn1` (centres undefined): 23.7%; `CN1C(=O)C2(CCN(C(=O)c3ccccc3)CC2)c2cccc(F)c21`: 43.8%.
For `CCc1nc(C2CCCN2Cc2ccno2)no1` (centres undefined) the value was 19.6%.
Next, `O=C(NCCNc1ncccn1)c1scnc1Cl`: 11.9%; `Cc1c(C(=O)O)sc2nc(C(F)(F)F)ccc12`: -11.9%.
For `Fc1ccc(OCCNC2CCN(Cc3ccccn3)CC2)c(F)c1`, the INHIBITION was 53.6%.
In the case of `COCCNC(=O)c1cc(-c2ccc3c(c2)CCO3)n[nH]1`, the INHIBITION was -18.9%.
`NCC1(c2cccc(F)c2)CCOCC1`: the INHIBITION was 50.2%.
As for `CN(Cc1ccc2c(c1)OCO2)C(=O)NCCc1cnn(C)c1`, the INHIBITION is listed as 28.15%.
Regarding `CCCOc1ccc(CCC(=O)Nc2nonc2C)cc1`, the INHIBITION is on record as -11.3%.
For `Cn1ncc(NC(=O)c2noc3c2CCCC3)c1C(N)=O` the value was 2.6%; for `CCCNC(c1cccnc1)c1ccc(F)c(C)c1` (centres undefined), -24.7%; for `CC(=O)c1cccc(OCCCC(=O)N(C)CCC(F)(F)F)c1`, 57.3%.
Next, `Cn1ccnc1-c1nccn1C[C@@H]1CCCN2CCCC[C@H]12`: 12%; `CCn1cnnc1CNC(=O)N1CCCC1`: -3.2%.
For `CCS(=O)(=O)CCNC(=O)c1cc2n(n1)CCCO2` the value was -16.3%; for `COc1cccc(CN2C[C@@H]3COC[C@]3(CNC(=O)C3CC3)C2)c1`, 43%.
Consider `CC(=O)Nc1ncc(S(=O)(=O)Nc2cccc(F)c2)s1`, for which the INHIBITION worked out at -13%.
For `CN(C)CCOCC1CN(Cc2ccsc2)Cc2ccnn2C1` (centres undefined), the INHIBITION stood at 11.4%.
For `CC(C)=CCN1C[C@@H]2CC[C@H]1CN(C(=O)CCc1nnc(C)[nH]1)C2` the value was 41.2%.
For `COc1ccccc1OCCCc1cccc(C#N)n1` the value was -34.1%; for `Cc1cnccc1-c1cnn(CCNC(=O)C(C)(C)C)c1C1CC1`, 39.7%; for `O=C1CCC2(CCC(NC3CCOC3)CC2)N1Cc1ccncc1` (centres undefined), 3.81%.
For `N#Cc1ccc(CN2CCCC3(Cc4ccccc4CNC3=O)C2)cc1` (centres undefined) the value was 43.3%; for `CC(C)C(NC(=O)C1CCCC1)c1cc(O)nc(-c2cccnc2)n1` (centres undefined), 28.925%; for `CC(C)(C)NC(=O)CN1CCNCC1`, -30%.
For `COc1ncccc1NC(=O)C1CCOCC1`, the INHIBITION was found to be 43.3%.
For `Cc1cc(N2CCN(C(=O)[C@@H]3C[C@H]4C=C[C@@H]3C4)CC2)nc2ccccc12` the value was -13.2%; for `CC(C)(C)C(=O)N1CCC2(CNS(=O)(=O)c3cnccc3O2)C1` (centres undefined), 53.2%; for `CSC1=Nc2c(cnn2-c2cccc(Cl)c2)C2=NCCCN12`, 79.7%.
For `CC(=O)c1ccc(C(=O)N2C[C@H]3CC[C@@H](C2)N(CC2CCC2)C3)s1` the value was -92.2%; for `CCN(Cc1cc(F)ccc1Cl)C1CCS(=O)(=O)C1` (centres undefined), 12.1%; for `Cc1nn(-c2ccccc2)c(C)c1CN1CCNCC1`, 40.9%.
For `Cc1nc(C(=O)N2CC[C@@]3(C[C@H](NS(C)(=O)=O)CCO3)C2)cs1` the value was 11.3%; for `Cc1cc(C(=O)NC2CCC3(CCC(=O)N3CC3CC3)CC2)no1` (centres undefined), -1.12%; for `CC(=O)N1CCC(NC(=O)N2CCN(c3cnccn3)CC2)CC1`, 48.2%.
`Cc1nccn1-c1cccc(C2CCCN2)n1` (centres undefined): the INHIBITION came out at -2.09%.
For `Cc1nc(-c2noc3ccc(C(=O)NCCN4CCOCC4)cc23)co1` the value was 63%; for `O=C(c1nsc(Cl)c1Cl)N1CCc2nc3sccc3c(=O)n2CC1`, -14.1%; for `COC(=O)COc1c(F)cc(Br)cc1C(C)=O`, 8.24%.
Next, `Cn1cc(CN(Cc2cccc(-n3cccn3)c2)C2CC2)cn1`: 49%; `CSCc1nc(CCNC(=O)C(N)c2c(C)n[nH]c2C)cs1` (centres undefined): 21.2%; `COc1cc(CN(C)C(C)c2ccccn2)cc2c1OCO2` (centres undefined): 58.6%.
`Cc1nc(CN(C)Cc2csc(-c3cccs3)n2)co1`: the INHIBITION stood at 15.7%.
Regarding `Cc1nc2c(c(NC3CC3)n1)CCN(C(=O)CCO)CC2`, the INHIBITION is 56.7%.
`Cc1cc(OCC(=O)N2CCCC(c3nc(C)c(C)s3)C2)no1` (centres undefined): the INHIBITION stood at 0.914%.
For `CCN1C[C@@H]2C[C@H](C(=O)Nc3ccccc3)[C@H](C1)O2` the value was 1.94%.
Turning to `N[C@@H]1CC[C@H](C(=O)NCc2ccc3nonc3c2)C1`, the INHIBITION is on record as 0%.
For `Cc1nn(C)c(C)c1C1CCCN1CC(=O)N(C)c1nccs1` (centres undefined) the value was 5.91%; for `COc1ccc([C@@H]2CN(Cc3cccnc3N)C[C@H]2NC(C)=O)cc1`, 23.9%.
On to `COc1cccc(-n2cc3[nH]c(=O)[nH]n3c2=O)c1`, for which the INHIBITION is recorded as 3.68%.
For `Cc1nccn1CC1CCCN1S(=O)(=O)Cc1cccc(F)c1` (centres undefined) the value was -7.35%; for `CC(=O)N1Cc2ccccc2C[C@H]1C(=O)N(C)CCc1ccccn1`, 58.1%; for `CCC(=O)Nc1ccc(C(C)Nc2nc3c(cnn3C)c(=O)[nH]2)cc1` (centres undefined), 28.7%.
For `O=c1c(=CS(=O)(=O)Nc2ccc(Br)cc2)[nH]c(=O)n2cccc12` the value was 67.3%.
Next, `Cc1nnc(N2CCOC(Cn3cccn3)C2)c(C#N)c1C` (centres undefined): 17.8%.
Consider `Cc1ccc(-c2nc3cc(S(=O)(=O)N4CCCC4)ccc3n2C)o1`, for which the INHIBITION is on record as 14.1%.
For `COCc1n[nH]c2c1CN(Cc1cccs1)C2` the value was 64.5%.
Next, `CC(C)(C)CCNc1nccc(-c2c[nH][nH]c2=O)n1`: 57.5%; `CCn1nc(C)c(C(C)NC(=O)c2cnc(N(C)C)nc2C)c1C` (centres undefined): 10.3%; `Cn1cc(-c2cnc(-c3ccnn3C)nc2)cc1C(=O)NC1CC1`: 24.6%.
As for `Fc1ccc(CCC2CCCN(Cc3c[nH]cn3)C2)c(F)c1` (centres undefined), the INHIBITION was found to be 71.2%.
